# In publication PMC7862700, “An all-to-all approach to the identification of sequence-specific readers for epigenetic DNA modifications on cytosine”:
# How the values were obtained:
# Assay in all cases: DAPPL (digital affinity profiling via proximity ligation, sequencing); 10 mM Tris-HCl pH 7.5, 50 mM NaCl, 1 mM DTT, 4% glycerol, room temperature, 30 min; GST-TFs on glutathione beads, 16-mer random dsDNA library, 0.1% formaldehyde crosslink after washing; high values mean tight binding
# [1] = biological target: T1, FLI1 (Homo sapiens, UniProt Q01543 1-452); settings: protein: recombinant; tags: N-terminal GST; dsDNA, one strand shown
# T1 sequence: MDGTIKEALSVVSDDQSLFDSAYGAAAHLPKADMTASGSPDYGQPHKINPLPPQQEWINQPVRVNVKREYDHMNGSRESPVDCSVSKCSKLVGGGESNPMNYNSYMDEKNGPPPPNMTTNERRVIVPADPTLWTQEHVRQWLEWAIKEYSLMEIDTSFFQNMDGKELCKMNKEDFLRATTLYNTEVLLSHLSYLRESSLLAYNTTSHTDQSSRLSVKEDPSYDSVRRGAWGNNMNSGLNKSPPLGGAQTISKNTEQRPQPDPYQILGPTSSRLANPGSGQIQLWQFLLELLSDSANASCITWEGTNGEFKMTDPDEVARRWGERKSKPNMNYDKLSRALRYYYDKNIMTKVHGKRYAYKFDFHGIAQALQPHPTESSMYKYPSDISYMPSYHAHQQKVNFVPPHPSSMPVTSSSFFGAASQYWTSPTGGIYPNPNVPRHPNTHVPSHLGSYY
# Procedure, shortened: (§1)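 Human transcription factors carrying a GST fusion were produced in yeast, bound to glutathione beads, tagged with DNA barcodes and pooled together with a tag-only sample. Each pool was held with 200 nmole of a random double-stranded 16-mer DNA library in Tris/NaCl/DTT/glycerol buffer for 30 min at room temperature, then washed, crosslinked in 0.1% formaldehyde, proximity-ligated with BsaI/T4 ligase (1 h, 37 °C), PCR-amplified and sequenced on an Illumina NextSeq500. Binding signal is the read frequency of each hexamer for a given factor divided by its frequency in the tag-only sample.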
# [2] = biological target: T2, ELK1 (Homo sapiens, UniProt P19419 1-428); settings: protein: recombinant; tags: N-terminal GST; dsDNA, one strand shown
# T2 sequence: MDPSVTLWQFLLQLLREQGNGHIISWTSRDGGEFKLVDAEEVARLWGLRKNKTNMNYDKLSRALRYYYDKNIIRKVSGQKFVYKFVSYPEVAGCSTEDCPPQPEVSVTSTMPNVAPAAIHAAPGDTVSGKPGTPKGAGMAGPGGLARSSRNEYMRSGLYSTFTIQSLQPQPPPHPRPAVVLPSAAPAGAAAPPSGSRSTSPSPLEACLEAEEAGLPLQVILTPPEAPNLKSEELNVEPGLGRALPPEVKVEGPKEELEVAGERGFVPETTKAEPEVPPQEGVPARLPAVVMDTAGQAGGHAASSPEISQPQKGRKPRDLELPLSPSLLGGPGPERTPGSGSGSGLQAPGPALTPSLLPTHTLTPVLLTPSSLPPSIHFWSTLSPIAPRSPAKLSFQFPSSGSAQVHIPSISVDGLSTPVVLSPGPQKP
# Procedure, shortened: as §1
# [3] = biological target: T3, GABPA (Homo sapiens, UniProt Q06546 1-454); settings: protein: recombinant; tags: N-terminal GST; dsDNA, one strand shown
# T3 sequence: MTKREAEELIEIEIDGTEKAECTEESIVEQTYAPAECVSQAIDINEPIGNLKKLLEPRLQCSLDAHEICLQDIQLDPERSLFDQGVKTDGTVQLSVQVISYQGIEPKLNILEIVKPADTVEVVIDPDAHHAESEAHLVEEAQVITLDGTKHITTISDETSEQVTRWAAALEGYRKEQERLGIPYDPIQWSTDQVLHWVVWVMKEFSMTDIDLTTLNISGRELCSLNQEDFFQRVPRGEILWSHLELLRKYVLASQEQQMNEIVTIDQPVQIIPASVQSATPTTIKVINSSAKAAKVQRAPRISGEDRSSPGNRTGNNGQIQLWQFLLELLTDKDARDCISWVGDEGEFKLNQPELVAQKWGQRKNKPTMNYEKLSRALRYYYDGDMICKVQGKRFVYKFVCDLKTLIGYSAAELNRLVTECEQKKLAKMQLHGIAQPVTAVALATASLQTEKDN
# Procedure, shortened: as §1
# [4] = biological target: T4, ERG (Homo sapiens, UniProt P11308 1-479); settings: protein: recombinant; tags: N-terminal GST; dsDNA, one strand shown
# T4 sequence: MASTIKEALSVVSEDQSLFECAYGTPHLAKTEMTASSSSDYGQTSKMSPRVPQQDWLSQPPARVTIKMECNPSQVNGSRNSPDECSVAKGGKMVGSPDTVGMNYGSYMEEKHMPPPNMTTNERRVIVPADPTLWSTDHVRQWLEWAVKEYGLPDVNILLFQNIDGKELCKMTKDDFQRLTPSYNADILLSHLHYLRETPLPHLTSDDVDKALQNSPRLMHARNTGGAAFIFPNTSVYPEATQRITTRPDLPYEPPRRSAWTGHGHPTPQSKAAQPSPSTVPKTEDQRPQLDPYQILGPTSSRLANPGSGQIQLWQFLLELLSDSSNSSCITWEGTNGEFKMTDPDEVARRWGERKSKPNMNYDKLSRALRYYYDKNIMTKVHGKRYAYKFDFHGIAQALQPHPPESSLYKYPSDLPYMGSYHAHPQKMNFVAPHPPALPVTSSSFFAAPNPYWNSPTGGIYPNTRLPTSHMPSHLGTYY
# Procedure, shortened: as §1
# [5] = biological target: ELF1 (Homo sapiens, UniProt P32519 1-619); settings: protein: recombinant; tags: N-terminal GST; dsDNA, one strand shown
# Procedure, shortened: as §1
# [6] = biological target: T5, EHF (Homo sapiens, UniProt Q9NZC4 1-300); settings: protein: recombinant; tags: N-terminal GST; dsDNA, one strand shown
# T5 sequence: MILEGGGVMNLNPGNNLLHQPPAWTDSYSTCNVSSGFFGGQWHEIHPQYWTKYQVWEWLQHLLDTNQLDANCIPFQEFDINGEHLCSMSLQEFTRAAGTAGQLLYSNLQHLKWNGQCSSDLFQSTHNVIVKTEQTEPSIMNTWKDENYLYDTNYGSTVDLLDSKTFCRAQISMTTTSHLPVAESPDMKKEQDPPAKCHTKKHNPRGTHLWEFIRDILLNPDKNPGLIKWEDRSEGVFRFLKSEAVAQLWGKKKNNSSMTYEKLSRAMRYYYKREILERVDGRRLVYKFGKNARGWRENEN
# Procedure, shortened: as §1
# [7] = biological target: SPI1 (Homo sapiens, UniProt P17947 1-270); settings: protein: recombinant; tags: N-terminal GST; dsDNA, one strand shown
# Procedure, shortened: as §1
# [8] = biological target: SPIB (Homo sapiens, UniProt Q01892 1-262); settings: protein: recombinant; tags: N-terminal GST; dsDNA, one strand shown
# Procedure, shortened: as §1
# [9] = biological target: T6, ELK3 (Homo sapiens, UniProt P41970 1-407); settings: protein: recombinant; tags: N-terminal GST; dsDNA, one strand shown
# T6 sequence: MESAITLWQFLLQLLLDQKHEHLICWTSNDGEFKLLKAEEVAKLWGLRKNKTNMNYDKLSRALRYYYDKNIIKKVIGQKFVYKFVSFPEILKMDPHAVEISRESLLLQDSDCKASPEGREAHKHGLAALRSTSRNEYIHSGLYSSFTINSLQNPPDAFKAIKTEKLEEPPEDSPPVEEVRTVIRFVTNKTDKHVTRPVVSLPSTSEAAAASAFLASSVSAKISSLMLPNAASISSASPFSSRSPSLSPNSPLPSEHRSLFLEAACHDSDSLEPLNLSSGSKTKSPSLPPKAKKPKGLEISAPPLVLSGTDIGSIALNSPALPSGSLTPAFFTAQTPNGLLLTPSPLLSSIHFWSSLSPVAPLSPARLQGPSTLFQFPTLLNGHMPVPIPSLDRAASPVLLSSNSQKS
# Procedure, shortened: as §1
# [10] = biological target: T7, FEV (Homo sapiens, UniProt Q99581 1-238); settings: protein: recombinant; tags: N-terminal GST; dsDNA, one strand shown
# T7 sequence: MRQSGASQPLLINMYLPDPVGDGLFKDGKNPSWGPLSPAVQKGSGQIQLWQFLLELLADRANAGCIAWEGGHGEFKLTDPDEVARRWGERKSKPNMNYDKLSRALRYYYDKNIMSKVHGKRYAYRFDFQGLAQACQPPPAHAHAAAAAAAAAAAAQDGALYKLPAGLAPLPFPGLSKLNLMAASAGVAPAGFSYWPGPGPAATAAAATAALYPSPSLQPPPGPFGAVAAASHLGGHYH
# Procedure, shortened: as §1
# [11] = biological target: ETV5 (Homo sapiens, UniProt P41161 1-510); settings: protein: recombinant; tags: N-terminal GST; dsDNA, one strand shown
# Procedure, shortened: as §1
# [12] = biological target: HSF1 (Homo sapiens, UniProt Q00613 1-529); settings: protein: recombinant; tags: N-terminal GST; chain copies: 3; dsDNA, one strand shown
# Procedure, shortened: as §1
# [13] = biological target: T8, SPIC (Homo sapiens, UniProt Q8N5J4 1-248); settings: protein: recombinant; tags: N-terminal GST; dsDNA, one strand shown
# T8 sequence: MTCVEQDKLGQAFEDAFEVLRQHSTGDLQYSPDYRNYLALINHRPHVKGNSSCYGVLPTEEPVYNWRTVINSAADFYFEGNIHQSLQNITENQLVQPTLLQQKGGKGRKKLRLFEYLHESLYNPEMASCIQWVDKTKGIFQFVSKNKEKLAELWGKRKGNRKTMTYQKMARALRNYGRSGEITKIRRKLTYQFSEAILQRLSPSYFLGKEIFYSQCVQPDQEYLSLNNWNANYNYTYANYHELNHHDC
# Procedure, shortened: as §1
# [14] = biological target: ELF4 (Homo sapiens, UniProt Q99607 1-663); settings: protein: recombinant; tags: N-terminal GST; dsDNA, one strand shown
# Procedure, shortened: as §1
# [15] = biological target: T9, ELK4 (Homo sapiens, UniProt P28324-2 1-405); settings: protein: recombinant; tags: N-terminal GST; dsDNA, one strand shown
# T9 sequence: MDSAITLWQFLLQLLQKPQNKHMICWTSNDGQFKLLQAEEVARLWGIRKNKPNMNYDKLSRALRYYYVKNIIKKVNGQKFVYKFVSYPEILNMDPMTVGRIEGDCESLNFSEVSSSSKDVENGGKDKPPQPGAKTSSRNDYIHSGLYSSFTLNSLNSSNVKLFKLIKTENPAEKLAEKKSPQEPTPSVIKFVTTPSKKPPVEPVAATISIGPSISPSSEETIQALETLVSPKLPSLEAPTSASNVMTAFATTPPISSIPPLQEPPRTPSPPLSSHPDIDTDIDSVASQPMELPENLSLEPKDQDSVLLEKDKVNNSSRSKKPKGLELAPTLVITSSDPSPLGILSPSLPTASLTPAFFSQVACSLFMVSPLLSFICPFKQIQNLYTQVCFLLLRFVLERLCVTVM
# Procedure, shortened: as §1
# [16] = biological target: T10, ETV2 (Homo sapiens, UniProt O00321 1-342); settings: protein: recombinant; tags: N-terminal GST; dsDNA, one strand shown
# T10 sequence: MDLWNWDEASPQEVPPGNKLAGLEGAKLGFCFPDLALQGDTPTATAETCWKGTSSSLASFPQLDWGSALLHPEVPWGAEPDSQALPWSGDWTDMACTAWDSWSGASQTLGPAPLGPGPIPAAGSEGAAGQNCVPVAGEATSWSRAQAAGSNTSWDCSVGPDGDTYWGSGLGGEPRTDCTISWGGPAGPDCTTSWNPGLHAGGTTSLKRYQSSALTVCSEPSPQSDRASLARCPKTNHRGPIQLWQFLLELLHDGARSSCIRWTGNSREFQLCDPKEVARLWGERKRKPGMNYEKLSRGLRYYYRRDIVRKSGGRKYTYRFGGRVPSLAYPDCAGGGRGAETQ
# Procedure, shortened: as §1
# [17] = biological target: T11, ELF3 (Homo sapiens, UniProt P78545 1-371); settings: protein: recombinant; tags: N-terminal GST; dsDNA, one strand shown
# T11 sequence: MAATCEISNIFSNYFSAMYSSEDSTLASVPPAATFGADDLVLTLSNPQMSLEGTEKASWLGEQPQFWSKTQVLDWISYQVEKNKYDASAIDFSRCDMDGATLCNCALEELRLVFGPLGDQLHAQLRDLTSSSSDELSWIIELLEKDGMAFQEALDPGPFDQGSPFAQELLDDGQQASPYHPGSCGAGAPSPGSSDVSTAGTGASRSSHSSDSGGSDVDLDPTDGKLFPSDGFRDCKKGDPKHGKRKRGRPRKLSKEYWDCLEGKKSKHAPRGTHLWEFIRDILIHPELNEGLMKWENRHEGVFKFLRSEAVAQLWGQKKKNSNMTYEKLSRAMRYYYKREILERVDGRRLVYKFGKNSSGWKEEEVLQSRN
# Procedure, shortened: as §1
# [18] = biological target: ETV1 (Homo sapiens, UniProt P50549 1-477); settings: protein: recombinant; tags: N-terminal GST; dsDNA, one strand shown
# Procedure, shortened: as §1
# Chain of ELF1 (P32519 whole entry): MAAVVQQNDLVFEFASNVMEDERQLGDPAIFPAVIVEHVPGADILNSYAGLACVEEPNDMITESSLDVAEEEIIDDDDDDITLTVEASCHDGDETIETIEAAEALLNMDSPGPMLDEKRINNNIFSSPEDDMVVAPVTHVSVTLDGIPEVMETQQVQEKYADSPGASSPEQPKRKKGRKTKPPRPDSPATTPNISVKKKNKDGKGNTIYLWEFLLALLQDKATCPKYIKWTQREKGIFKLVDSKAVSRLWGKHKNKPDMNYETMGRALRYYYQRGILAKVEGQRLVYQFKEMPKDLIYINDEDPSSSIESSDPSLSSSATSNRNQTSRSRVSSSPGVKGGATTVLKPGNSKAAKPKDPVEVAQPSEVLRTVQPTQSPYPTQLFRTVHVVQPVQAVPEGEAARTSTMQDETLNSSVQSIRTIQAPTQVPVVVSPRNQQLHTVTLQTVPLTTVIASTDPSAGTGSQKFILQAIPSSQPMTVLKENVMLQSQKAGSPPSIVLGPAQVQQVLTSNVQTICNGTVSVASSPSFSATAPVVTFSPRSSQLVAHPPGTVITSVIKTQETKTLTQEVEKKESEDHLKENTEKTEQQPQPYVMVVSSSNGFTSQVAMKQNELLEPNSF
# Chain of ELF4 (Q99607 whole entry): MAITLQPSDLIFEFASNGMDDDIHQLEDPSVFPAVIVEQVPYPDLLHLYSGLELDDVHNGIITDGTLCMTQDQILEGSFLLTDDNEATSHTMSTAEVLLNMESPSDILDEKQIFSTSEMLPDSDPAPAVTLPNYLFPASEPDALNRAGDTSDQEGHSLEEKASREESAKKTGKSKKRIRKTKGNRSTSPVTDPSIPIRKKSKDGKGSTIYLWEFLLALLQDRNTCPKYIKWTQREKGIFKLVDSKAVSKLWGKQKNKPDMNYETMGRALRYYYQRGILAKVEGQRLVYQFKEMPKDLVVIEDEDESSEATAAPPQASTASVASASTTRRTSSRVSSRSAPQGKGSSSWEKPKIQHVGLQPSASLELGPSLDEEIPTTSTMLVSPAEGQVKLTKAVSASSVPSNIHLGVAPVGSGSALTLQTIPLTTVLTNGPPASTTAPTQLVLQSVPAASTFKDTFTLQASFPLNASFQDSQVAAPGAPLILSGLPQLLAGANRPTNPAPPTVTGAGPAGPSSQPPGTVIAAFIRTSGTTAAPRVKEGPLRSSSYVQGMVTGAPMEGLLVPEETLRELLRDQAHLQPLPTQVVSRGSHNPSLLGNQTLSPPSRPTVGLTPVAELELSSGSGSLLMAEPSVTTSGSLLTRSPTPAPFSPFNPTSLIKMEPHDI
# Chain of ETV1 (P50549 whole entry): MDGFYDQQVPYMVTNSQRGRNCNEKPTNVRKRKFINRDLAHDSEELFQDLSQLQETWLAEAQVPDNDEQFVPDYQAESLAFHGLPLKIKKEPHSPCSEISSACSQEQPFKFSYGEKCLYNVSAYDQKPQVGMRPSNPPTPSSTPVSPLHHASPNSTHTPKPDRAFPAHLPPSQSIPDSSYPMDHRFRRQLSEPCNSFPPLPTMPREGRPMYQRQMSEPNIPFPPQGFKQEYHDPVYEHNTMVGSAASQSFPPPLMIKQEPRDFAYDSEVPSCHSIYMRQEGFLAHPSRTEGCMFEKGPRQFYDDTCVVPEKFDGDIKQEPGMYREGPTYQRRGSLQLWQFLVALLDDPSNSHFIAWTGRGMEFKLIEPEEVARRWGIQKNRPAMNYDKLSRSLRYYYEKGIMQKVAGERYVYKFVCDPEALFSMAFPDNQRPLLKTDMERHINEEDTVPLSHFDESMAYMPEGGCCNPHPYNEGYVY
# Chain of ETV5 (P41161 whole entry): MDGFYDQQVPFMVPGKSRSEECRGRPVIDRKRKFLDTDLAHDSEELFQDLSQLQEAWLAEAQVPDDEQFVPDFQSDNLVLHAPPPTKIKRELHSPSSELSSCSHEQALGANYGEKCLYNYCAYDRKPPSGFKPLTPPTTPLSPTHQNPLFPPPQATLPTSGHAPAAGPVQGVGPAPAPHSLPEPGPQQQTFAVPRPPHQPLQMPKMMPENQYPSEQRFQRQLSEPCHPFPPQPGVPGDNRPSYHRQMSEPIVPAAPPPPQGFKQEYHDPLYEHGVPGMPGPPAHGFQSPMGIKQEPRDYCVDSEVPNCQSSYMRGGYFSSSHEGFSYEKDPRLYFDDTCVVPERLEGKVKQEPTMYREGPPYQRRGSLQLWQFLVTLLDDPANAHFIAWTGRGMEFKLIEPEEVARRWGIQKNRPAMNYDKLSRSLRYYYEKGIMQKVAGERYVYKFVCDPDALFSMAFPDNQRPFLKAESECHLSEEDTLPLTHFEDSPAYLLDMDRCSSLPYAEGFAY
# Chain of HSF1 (Q00613 whole entry): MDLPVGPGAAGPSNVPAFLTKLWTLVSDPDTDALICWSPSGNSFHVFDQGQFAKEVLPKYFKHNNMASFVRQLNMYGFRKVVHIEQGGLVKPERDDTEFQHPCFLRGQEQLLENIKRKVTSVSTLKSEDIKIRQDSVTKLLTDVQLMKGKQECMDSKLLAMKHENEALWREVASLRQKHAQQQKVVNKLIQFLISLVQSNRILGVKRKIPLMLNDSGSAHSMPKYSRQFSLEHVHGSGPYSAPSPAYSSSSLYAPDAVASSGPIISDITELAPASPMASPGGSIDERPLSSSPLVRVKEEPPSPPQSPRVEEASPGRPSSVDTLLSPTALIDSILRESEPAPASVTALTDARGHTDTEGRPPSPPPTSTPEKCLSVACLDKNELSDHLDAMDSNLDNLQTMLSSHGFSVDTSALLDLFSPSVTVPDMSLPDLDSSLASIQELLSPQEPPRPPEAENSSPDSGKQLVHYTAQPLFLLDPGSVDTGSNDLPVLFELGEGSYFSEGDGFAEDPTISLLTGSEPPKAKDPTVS
# Chain of SPIB (Q01892 whole entry): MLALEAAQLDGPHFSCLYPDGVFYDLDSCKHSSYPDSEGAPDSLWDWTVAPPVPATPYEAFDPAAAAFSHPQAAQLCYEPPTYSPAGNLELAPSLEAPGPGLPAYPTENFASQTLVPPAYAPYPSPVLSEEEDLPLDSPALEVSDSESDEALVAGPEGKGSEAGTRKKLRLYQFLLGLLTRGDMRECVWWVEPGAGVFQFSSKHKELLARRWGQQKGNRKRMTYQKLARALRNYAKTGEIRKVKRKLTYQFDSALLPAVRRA
sequence,measurement,setting,value
GCAAAA,binding signal,[1],"1.04 fold enrichment (6-mer frequency, TF over GST control)"
same,binding signal,[2],"1.08 fold enrichment (6-mer frequency, TF over GST control)"
same,binding signal,[3],"1.08 fold enrichment (6-mer frequency, TF over GST control)"
same,binding signal,[4],"1.05 fold enrichment (6-mer frequency, TF over GST control)"
same,binding signal,[5],"1.09 fold enrichment (6-mer frequency, TF over GST control)"
same,binding signal,[6],"1.14 fold enrichment (6-mer frequency, TF over GST control)"
same,binding signal,[7],"1.16 fold enrichment (6-mer frequency, TF over GST control)"
same,binding signal,[8],"1.13 fold enrichment (6-mer frequency, TF over GST control)"
same,binding signal,[9],"1.15 fold enrichment (6-mer frequency, TF over GST control)"
same,binding signal,[10],"1.08 fold enrichment (6-mer frequency, TF over GST control)"
same,binding signal,[11],"1.07 fold enrichment (6-mer frequency, TF over GST control)"
same,binding signal,[12],"1.01 fold enrichment (6-mer frequency, TF over GST control)"
same,binding signal,[13],"1.06 fold enrichment (6-mer frequency, TF over GST control)"
same,binding signal,[14],"1.13 fold enrichment (6-mer frequency, TF over GST control)"
same,binding signal,[15],"1.16 fold enrichment (6-mer frequency, TF over GST control)"
same,binding signal,[16],"1.14 fold enrichment (6-mer frequency, TF over GST control)"
same,binding signal,[17],"1.2 fold enrichment (6-mer frequency, TF over GST control)"
same,binding signal,[18],"1.14 fold enrichment (6-mer frequency, TF over GST control)"
